Shown are actives, neighbours in structure and some others; about 2.7% of the full set was active somewhere.
HIF-2a block = HIF-2a reporter inhibitors, primary screen, luminescence, 786-0 RCC cells. 786-0 RCC cells HIF-2a reporter, luciferase luminescence, overnight. inhibition, % at 18.8 µM. 0.72% of 360,000 active. AID 624352, 2012;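 active = inhibition of the luminescence signal of 40% or more relative to plate controls, in a single-dose primary screen at 18.75 µM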
MITF TRPM1 inh = inhibitors of MITF-dependent TRPM1 promoter reporter, primary screen, cell-based, SK-MEL-5, single point, luciferase. SK-MEL-5 TRPM1 promoter luciferase, 24 h. 0.83% of 330,000 active. inhibition, % at 12.5 µM;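 active = mean inhibition across replicates of 60% or more, whatever share of single replicates reaches that level; inconclusive = some that reach 60%, reason not given; inactive = mean inhibition across replicates below 60%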
Peg3 prom inh = Peg3 promoter-driven luciferase inhibitors, primary screen, cell-based, HeLa, luciferase luminescence; inhibition, % at 20 µM; AID 588405, 2011; HeLa PEG-Prom luciferase reporter, overnight; 1.7% of 360,000 active;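 active = inhibition of at least 50% at 20 µM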
KKLEB cytotox = cytotoxicity in KKLEB CF airway cells, primary screen, cytotoxicity control for CF NF-kB inhibitor project, cell-based, uHTS, fluorescence assay plates; AID 602141, 2011; activity change (cytotoxicity), % at 5 µM; KKLEB CF airway cells viability, ATPlite luminescence, overnight; active compounds read low; cells stimulated with P. aeruginosa culture filtrate; 0.36% of 360,000 active;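 active = corrected activity change at or below -50% at 5 µM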
Shn3 3UTR inh = reduction of Shn3 3'UTR firefly luciferase signal, primary screen, Schnurri-3 inhibitor project, cell-based, Clone20 osteoblasts, set 2; Clone20 osteoblast Shn3 3'UTR firefly luciferase, 24 h; 0.52% of 360,000 active; inhibition, % at 12.5 µM;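 active = mean inhibition of at least 75% with every replicate also reaching 75%; inconclusive = mean inhibition at least 75% but some replicate below; inactive = mean inhibition below 75%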;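 note: 0% = median of neutral control wells and 100% = pilot-screen positive control compound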
CF NFkB inh = inhibitors of PAF-induced NF-kB signaling, primary screen, cell-based, GFP fluorescence, uHTS | KKLEB NF-kB-GFP reporter, GFP fluorescence overnight | 0.86% of 360,000 active | inhibition, % at 5 µM;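 active = at least 50% inhibition at 5 µM, scaled per plate between neutral and stimulator controls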;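 note: PAF is a Pseudomonas aeruginosa culture filtrate used as stimulus; plate controls were PAF-stimulated DMSO wells for no effect and unstimulated DMSO wells for full effect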
* hit, by the source's call; ? = inconclusive; . = no result shown; ! = not active in a repeat.

SMILES	HIF-2a block	MITF TRPM1 inh	Peg3 prom inh	KKLEB cytotox	Shn3 3UTR inh	CF NFkB inh
CC(Oc1ccc(F)cc1)C(=O)Nc1nc(-c2ccccn2)cs1 (configuration not stated)	10.8	65.3*	55.4*	11.5	62.3	2.9
CNC(=O)CC1C(=O)N(c2ccc(OC)cc2)C(=S)N1NC(=O)c1cccc(F)c1 (configuration not stated)	2.4	.	68.7*	-4.3	9.9	6.2
Cc1cc(C)c2c(c1)/C(=C/C(=O)c1ccc(Br)s1)C(=O)N2	4.0	59.2	52.3*	-61.2*	49.9	40.1
O=C(CN1C(=O)c2ccccc2S1(=O)=O)NCc1ccccc1Cl	4.7	-1.3	-2.6	-1.0	3.9	6.7
Cc1coc2c(C)c3oc(=O)c(CCC(=O)N[C@@H](C)C(=O)N[C@@H](Cc4ccccc4)C(=O)O)c(C)c3cc12	-2.0	.	0.0	3.5	-7.2	-3.3
O=C(CN1CCN(Cc2ccccc2)CC1)Nc1ccc([N+](=O)[O-])cc1C(=O)Nc1ccccc1F	26.6	0.2	62.5*	-28.6	30.4	17.8
O=C1/C(=N\S(=O)(=O)c2cccs2)C([n+]2ccccc2)=C([O-])c2ccccc21	43.8*	104.2*	35.1	-0.4	-13.0	67.9*
C[C@]12c3[nH]c4ccc(Cl)cc4c3CCN1C(=O)[C@@H](CC(=O)NCc1cccc(C(F)(F)F)c1)C[C@@H]2C(=O)N1CCOCC1	-10.8	32.6	32.9	1.3	37.7	-5.7
O=C1C(Nc2ccc(O)cc2)=C/C(=N/S(=O)(=O)c2cccs2)c2ccccc21	40.1*	108.2*	105.9*	-64.6*	99.8*	92.9*
CC(C)c1nc2sc3c(NCc4ccco4)ncnc3c2c2c1COC(C)(C)C2	26.7	-0.7	26.8	-66.2*	18.9	77.8*
Cc1c2ccccc2c(C)c2c1ccc1ccccc12	-67.8	-71.4	69.3*	13.8	-53.0	0.5
CCOc1ccc(C(=O)N(CC)CC(=O)Nc2ccc3c(c2)OCCO3)cc1OCC	3.0	-6.3	0.2	2.4	-2.2	7.3
Oc1c(CN2CCCCC2)cc(Br)c2cccnc12	-7.0	74.5*	39.3	-19.5	56.3	-1.7
COc1ccc(N=C2C(=S)N(c3ccc(OC)cc3)C(=NS(=O)(=O)c3ccccc3)N2c2ccccc2)cc1	-225.0	-13.7	49.2	10.1	-35.4	-13.1
O=C1c2ccc3c4c(ccc(c24)C(=O)N1CCCCO)C(=O)N(CCCCO)C3=O	-35.9	102.2*	48.6	-1.9	37.0	-29.4
CCn1nc(NC(=O)Cc2ccc(OC)cc2)c2cc3cc(C)ccc3nc21	20.5	-7.1	14.2	5.5	-4.8	0.0
Cc1cccc(CNC(=O)C2CCC(=O)N(CC3CCCCC3)C2)c1 (configuration not stated)	-29.2	.	1.7	-1.0	-8.9	8.1
CCc1ccc(C(=O)C(C)OC(=O)c2cccc(S(=O)(=O)N3CCOCC3)c2)cc1 (configuration not stated)	5.9	-2.3	-5.1	-5.7	9.6	-4.5
CC(=O)c1cccc(Nc2ncnc3ccc(Br)cc23)c1	20.9	2.0	22.9	-11.2	0.5	46.2
CCOC(=O)CC1CCCCN1C(=O)c1cc(COc2cccc3cnccc23)on1 (configuration not stated)	27.6	27.6	11.3	-2.6	89.3*	28.8
O=C(/C=C/c1cccc([N+](=O)[O-])c1)c1cccs1	-3.2	79.9*	98.7*	-0.8	9.6	44.4
COc1cccc(-c2cnc(C(O)c3ccc(F)cc3C)[nH]2)c1 (configuration not stated)	1.5	.	18.8	4.6	-3.3	10.6
CCCCOc1ccc(Br)cc1/C(C)=N/NC1=NCCN1	26.4	81.7*	41.2	-17.7	88.1*	34.3
CC(C)(C)c1cc(C(=O)NNc2cc(C(F)(F)F)ccc2Cl)n(Cc2ccccc2)n1	-70.4	-14.4	23.0	-5.4	6.5	33.2
Cc1nc(SCC(=O)Nc2ccc(CN3CCCC3)cc2)c2c(C)c(C)sc2n1	6.4	76.6*	84.6*	-24.4	-3.9	14.2
SMILES	HIF-2a block	MITF TRPM1 inh	Peg3 prom inh	KKLEB cytotox	Shn3 3UTR inh	CF NFkB inh
COc1ccc2nc3cc(Cl)ccc3c(Nc3ccc(O)c(CN4CCN(C)CC4)c3)c2c1	-49.5	105.9*	95.0*	-5.4	-6.0	-59.5
CCOc1ccc2nc(N(CCCN(C)C)C(=O)c3ccc4c(c3)CCCC4)sc2c1	-21.8	6.4	16.8	-13.9	0.6	7.1
CN(C)c1ccc(NC2=C(Cl)C(=O)c3ccccc3C2=O)cc1	96.5*	101.6*	100.2*	-81.6*	98.1*	80.3*
CC(C)(C)c1ccc(C(=O)NC(=S)NNC(=O)c2cccs2)cc1	-91.6	-1.3	-54.5	-39.9	-9.5	57.9*
Cc1ccc(-c2c[n+]3c(n2-c2ccccc2)CCC3)cc1	7.7	48.0	34.7	-15.2	90.6*	-11.0
O=S(=O)(CCSc1ccccn1)c1nc2ccccc2s1	16.8	11.4	59.6*	-35.0	13.2	32.4
Cc1nc2ccc(NC(=O)c3ccc(S(=O)(=O)N4CCOCC4)cc3)cc2s1	7.2	9.8	1.2	12.6	10.4	-8.3
CCN(CC)CCNc1ccc(C)c2sc3ccc(O)cc3c(=O)c12	9.9	84.5*	98.1*	5.4	30.2	-171.3
COc1ccc(CCNS(=O)(=O)c2ccc(C3CNC(=O)C3)cc2)cc1OC (configuration not stated)	5.8	-3.2	-3.3	8.1	-1.5	-1.1
C=CC(=O)N1C/C(=C/c2ccc(Cl)cc2)C(=O)/C(=C\c2ccc(Cl)cc2)C1	83.5*	98.3*	103.4*	-97.3*	97.3*	87.3*
C=CCn1c(C(C)(C)C)nc2ccccc21	5.8	-1.3	1.6	-3.5	2.8	1.4
CC1=C(CC(=O)c2ccccc2)C(=O)c2ccccc2C1=O	-158.6	66.4*	-132.3	-37.7	2.0	77.0*
CN(C)CCCNC(=O)C[C@H]1C[C@H](C(=O)N2CCCCC2)[C@@]2(CCc3ccccc3)c3[nH]c4cc(-c5ccco5)ccc4c3CCN2C1=O	-15.5	92.4*	95.1*	-34.6	16.0	30.7
CC1CCC2(CC1)NC(=O)N(CC(=O)Nc1ccc3c(c1)OCCO3)C2=O (configuration not stated)	-121.6	-15.0	-94.4	3.1	-43.3	-5.6
CC1=C2C3OC(=O)C(C)C3CCC2(C)C=C(Cl)C1=O (configuration not stated)	6.0	.	0.1	6.6	-2.6	-18.2
CC(Oc1ccc(Cl)cc1Cl)C(=O)NNC(=O)C(=O)N1CCCC1 (configuration not stated)	14.1	-1.1	16.1	7.5	-5.3	5.4
